Most compounds without a hit are left out; they make up all but 4.6% or so of the library.
ssDAF12 agonist = S. stercoralis DAF-12 nuclear receptor activators, primary screen, cell-based, luminescence, HEK293, GRIP1 co-expression, lit1-tk-luc | HEK293 ssDAF-12/GRIP1 lit1-tk-luc reporter; % of 3 µM dafachronic acid response | activation, % at 6.8 µM | 370,000 compounds, 1% hits | AID 652126, 2013;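 active = activation above the mean over all tested compounds plus 3 SD, cut at about 0.9% in these data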;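 note: 0% = DMSO-only wells and 100% = 3 µM delta7-dafachronic acid wells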
DAX1 inh-1 = DAX1 (NR0B1) inhibitors, primary screen, cell-based, HEK293, Gal4-DAX1, luciferase luminescence; Nuclear receptor subfamily 0 group B member 1 (Homo sapiens), P51843; HEK293 Gal4-DAX1 luciferase reporter; inhibition, % at 6.75 µM; 340,000 compounds, 0.99% hits; AID 504766, 2011;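 active = inhibition above the mean over all tested compounds plus 3 SD, cut at about 4.2% in these data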;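 note: 0% = DAX1-transfected cells with DMSO and 100% = empty-vector control cells with DMSO; inhibition shows as a rise in luminescence from relieved DAX1 repression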
DAX1 inh-2 = DAX1 (NR0B1) inhibitors on StAR promoter, primary screen, cell-based, luminescence, SF-1 (NR5A1), full-length DAX-1. AID 652010, 2013. 370,000 compounds, 1.1% hits. HEK293T StAR-luciferase reporter, SF-1/DAX-1 repression relief. inhibition, % at 6.8 µM;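 active = inhibition above the mean over all tested compounds plus 3 SD, cut at about 3.6% in these data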;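 note: 0% = DAX-1 cells with DMSO and 100% = cells lacking DAX-1 with DMSO; higher inhibition means more luminescence from relief of DAX-1 repression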
hgDAF12 agonist = H. glycines DAF-12 receptor agonists, primary screen, cell-based, luminescence, HEK293, GAL4 fusion, UAS-luciferase. HEK293 GAL4-hgDAF12 UAS-luciferase reporter, agonist luminescence; normalized to butyrate control. activation, % at 6.8 µM. 370,000 compounds, 1.8% hits;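 active = activation above a cutoff set at the mean of all screened compounds plus 3 SD, cut at about 10% in these data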;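 note: 0% = DMSO wells and 100% = sodium butyrate wells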
hcDAF12 agonist = H. contortus DAF-12 nuclear receptor activators, primary screen, cell-based, luminescence, HEK293, lit1-tk-luc reporter. HEK293 hcDAF-12 lit1-tk-luc reporter; 0% DMSO, 100% Δ7-dafachronic acid. activation, % at 6.8 µM. 370,000 compounds, 1.4% hits. AID 652067, 2013;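 active = activation above the mean of all tested compounds plus 3 SD, cut at about 5.5% in these data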;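 note: 100% = response to 3 µM Δ7-dafachronic acid high control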
Wee1 stabilizer = Wee1 degradation inhibitors, primary screen, cell-based, HeLa, Wee1K328M-luciferase, luminescence; reporter increase, % at 5 µM; Wee1-like protein kinase (Homo sapiens), P30291; HeLa Luc-Wee1K328M stability; 100% = proteasome inhibitor MG132 effect; 220,000 compounds, 1.2% hits;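 active = activation above the mean of all tested compounds plus 3 SD, set per screening run, cut at about 8.8% in these data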;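 note: cells exposed to compound for 20 h before luminescence read; 0% = DMSO alone and 100% = MG132 at 30 µM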
Target sequence (P30291 whole entry K328M): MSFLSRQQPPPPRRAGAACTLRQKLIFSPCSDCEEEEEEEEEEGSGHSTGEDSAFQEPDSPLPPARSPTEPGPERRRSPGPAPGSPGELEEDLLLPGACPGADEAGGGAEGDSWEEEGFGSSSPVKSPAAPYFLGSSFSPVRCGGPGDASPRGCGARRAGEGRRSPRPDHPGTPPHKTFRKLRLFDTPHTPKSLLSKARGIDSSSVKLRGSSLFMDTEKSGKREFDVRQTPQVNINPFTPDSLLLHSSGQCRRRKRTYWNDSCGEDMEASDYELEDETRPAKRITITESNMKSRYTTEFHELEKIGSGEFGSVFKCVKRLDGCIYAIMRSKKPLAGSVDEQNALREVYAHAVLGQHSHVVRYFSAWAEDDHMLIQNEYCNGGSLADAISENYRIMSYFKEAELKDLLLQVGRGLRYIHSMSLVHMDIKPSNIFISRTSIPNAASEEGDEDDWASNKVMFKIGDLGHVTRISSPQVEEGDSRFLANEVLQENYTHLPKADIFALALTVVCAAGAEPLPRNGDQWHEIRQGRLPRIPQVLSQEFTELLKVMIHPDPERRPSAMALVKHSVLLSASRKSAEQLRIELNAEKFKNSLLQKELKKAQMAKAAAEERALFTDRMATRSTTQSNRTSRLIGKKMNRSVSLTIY
LXR ag = LXR agonists, Gal4 luciferase reporter, confirmation, counter-screen for hcDAF-12 agonist project, cell-based, luminescence, HEK293, H. contortus campaign; activation, % at 6.8 µM; 3,400 tested, under 10 active; HEK293 Gal4-LXR tk-luc reporter, 24 h; normalized: DMSO 0%, positive control 100%; shares compounds with hcDAF12 agonist;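 active = mean percent activation of the reporter above a cutoff set as the average over tested compounds plus their standard deviation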
hcDAF12 ag = H. contortus DAF-12 receptor agonists, confirmation, cell-based, luminescence, HEK293, lit1-tk-luc, triplicate. activation, % at 6.8 µM. 3,400 compounds, 61% hits. AID 743032, 2013. HEK293 hcDAF-12 lit1-tk-luc reporter; % of Δ7-dafachronic acid response. shares compounds with hcDAF12 agonist;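 active = mean activation across triplicate tests above the threshold derived from the earlier primary screen, cut at about 5.5% in these data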;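 note: 0% = DMSO only wells and 100% = 3 µM Δ7-dafachronic acid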
* = called active by the depositor.

How did COCCCn1cc(CN2CC(N3CCN(CCN(C)C)CC3)CS2(=O)=O)nn1 (centres undefined) do in these assays?
ssDAF12 agonist: -0.5; DAX1 inh-2: 3.5; hgDAF12 agonist: 0.5; hcDAF12 agonist: 4.4

What do the screens show for `Cc1cccc2c(N=Nc3ccccc3)c(O)[nH]c12`?
ssDAF12 agonist: 4.4*; DAX1 inh-1: 5.4*; DAX1 inh-2: 2.4; hgDAF12 agonist: 21.9*; hcDAF12 agonist: 14.2*; LXR ag: 2.1; hcDAF12 ag: 21.0*

Results for O=C(CSc1ccccn1)NC1CCCc2c1cnn2-c1ccccc1F (centres undefined) ?
ssDAF12 agonist: -0.5; DAX1 inh-1: 0.8; DAX1 inh-2: -1.4; hgDAF12 agonist: 0.5; hcDAF12 agonist: -1.1

How did C[n+]1ccc(C(=O)Nc2ccccc2Cl)cc1 do in these assays?
ssDAF12 agonist: -1.2; DAX1 inh-1: 0.9; DAX1 inh-2: 0.0; hgDAF12 agonist: -0.4; hcDAF12 agonist: -0.5

Results for COc1ccc(NC(=O)c2cc3ccccc3o2)cc1 ?
ssDAF12 agonist: 0.8; DAX1 inh-1: 1.8; DAX1 inh-2: 2.3; hgDAF12 agonist: 12.3*; hcDAF12 agonist: 7.2*; Wee1 stabilizer: -1.9; LXR ag: 1.5; hcDAF12 ag: 7.3*

Results for O=C(CSc1nnc(Nc2ccccc2F)s1)c1cc2ccccc2o1 ?
ssDAF12 agonist: -0.1; DAX1 inh-1: 0.1; DAX1 inh-2: -0.2; hgDAF12 agonist: 1.9; hcDAF12 agonist: 7.8*; Wee1 stabilizer: 0.7; LXR ag: 0.0; hcDAF12 ag: 2.8

How did CCCC1CCC2(CC1)CCC2OC(=O)Nc1ccc(C)cc1 (centres undefined) do in these assays?
ssDAF12 agonist: -1.2; hgDAF12 agonist: 2.9; hcDAF12 agonist: -1.2

How did O=C(CCCN1C(=O)/C(=C/c2ccccc2OC(F)F)SC1=S)Nc1cccnc1 do in these assays?
ssDAF12 agonist: -0.9; DAX1 inh-1: -1.2; DAX1 inh-2: 1.0; hgDAF12 agonist: 6.1; hcDAF12 agonist: 0.7

What do the screens show for `C(=N\n1c2ccccc2c2ccccc21)/c1ccccc1`?
ssDAF12 agonist: -0.1; DAX1 inh-1: 0.0; DAX1 inh-2: -0.1; hgDAF12 agonist: 0.3; hcDAF12 agonist: 10.4*; Wee1 stabilizer: -2.0; LXR ag: -0.1; hcDAF12 ag: 5.9*

What do the screens show for `C[C@H]1[C@@H](NS(=O)(=O)c2ccccc2[N+](=O)[O-])CC[C@@]23CCCN2C(=O)CCC[C@@H]13`?
ssDAF12 agonist: -1.3; hgDAF12 agonist: 0.7; hcDAF12 agonist: -0.4

What do the screens show for `O=C(N/N=C/c1c[nH]c2ccccc12)c1cccc([N+](=O)[O-])c1`?
ssDAF12 agonist: 0.4; DAX1 inh-1: -0.4; DAX1 inh-2: -0.6; hgDAF12 agonist: 2.4; hcDAF12 agonist: 10.2*; Wee1 stabilizer: 5.8; LXR ag: 0.1; hcDAF12 ag: 6.7*

What do the screens show for `Cc1ccc(CN2CCNC(=O)C2CC(=O)NC2CCCCCC2)o1` (centres undefined)?
ssDAF12 agonist: -1.3; DAX1 inh-1: 0.3; DAX1 inh-2: 0.1; hgDAF12 agonist: 5.7; hcDAF12 agonist: -0.5; Wee1 stabilizer: -0.9

How did Cc1nnc(SCc2nc3ccccc3s2)n1-c1ccccc1 do in these assays?
ssDAF12 agonist: 1.2*; DAX1 inh-1: 2.5; DAX1 inh-2: 2.5; hgDAF12 agonist: 7.5; hcDAF12 agonist: 7.6*; Wee1 stabilizer: 2.4; LXR ag: 0.8; hcDAF12 ag: 9.5*

Results for O=C(NC(=S)Nc1cc([N+](=O)[O-])ccc1O)C1CC1 ?
ssDAF12 agonist: -0.7; DAX1 inh-1: 0.3; DAX1 inh-2: -0.3; hgDAF12 agonist: 2.6; hcDAF12 agonist: 9.6*; LXR ag: -0.3; hcDAF12 ag: 0.7

How did O=c1cc(CCl)[nH]c2nc3ccccc3n12 do in these assays?
ssDAF12 agonist: 0.2; DAX1 inh-1: -0.8; DAX1 inh-2: 0.1; hgDAF12 agonist: -1.6; hcDAF12 agonist: -1.2; Wee1 stabilizer: 3.8

How did CC(C)(C)C(=O)c1c(N)[nH]c(C(=O)c2ccccc2)c1-c1ccc(C(F)(F)F)cc1 do in these assays?
ssDAF12 agonist: 0.0; DAX1 inh-2: 0.1; hgDAF12 agonist: 1.8; hcDAF12 agonist: -0.3

What do the screens show for `CSc1nc(N)nc(N(C)C)n1`?
ssDAF12 agonist: -2.6; DAX1 inh-1: 0.7; DAX1 inh-2: 0.1; hgDAF12 agonist: -0.1; hcDAF12 agonist: 1.3; Wee1 stabilizer: 2.3

How did Nc1cccc(CCc2nc3cc4ccccc4cc3[nH]2)c1 do in these assays?
ssDAF12 agonist: 0.2; DAX1 inh-1: 1.7; DAX1 inh-2: -0.3; hgDAF12 agonist: 12.5*; hcDAF12 agonist: 12.1*; Wee1 stabilizer: 2.2; LXR ag: 1.4; hcDAF12 ag: 8.7*

How did Cc1cccc(C)c1NC(=O)CN(C)C(=O)C1CC1C (centres undefined) do in these assays?
ssDAF12 agonist: -1.1; DAX1 inh-1: 0.4; DAX1 inh-2: 0.1; hgDAF12 agonist: 0.6; hcDAF12 agonist: 0.6

Results for O=C(c1ccc(Cl)cc1)N1CCCCC(Sc2nnc(-c3ccc4c(c3)OCO4)o2)C1=O (centres undefined) ?
ssDAF12 agonist: 0.7; DAX1 inh-1: -1.8; DAX1 inh-2: 4.2*; hgDAF12 agonist: 10.4*; hcDAF12 agonist: 6.9*; Wee1 stabilizer: -1.8; LXR ag: 0.0; hcDAF12 ag: 1.6

What do the screens show for `COc1ccc(C(=O)NNC(=S)NC(=O)c2cccs2)cc1`?
ssDAF12 agonist: -1.2; DAX1 inh-1: -1.1; DAX1 inh-2: -0.5; hgDAF12 agonist: 0.6; hcDAF12 agonist: 1.1
